Here are results for ten compounds from PubChem BioAssay (NCATS).

Results filed as inconclusive are left out. Activity calls are given as the source filed them. The call rests on the fitted dose curve; in most records, active means well fitted curve in the direction sought with a large enough effect; inconclusive means small, poorly fitted or top-dose-only effect, or another doubt; inactive means no such curve, though single readings can be large; an effect the other way counts as inactive or inconclusive.

The nature of test [1]: OV-KATE Cancer Cell Toxicity qHTS against the NCATS CANVASS Library (AID 1347345). Further: potency means the concentration at half of the fitted maximal effect. In short, it runs like this: (§1)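 Bortezomib titration and single-dose wells served as plate controls. Test compounds, 11 points, acted on 1000 cells/well for 72 h at 37 degrees C; CellTiter-Glo luminescence quantified remaining viable cells.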
The nature of test [2]: HPAF-II Cancer Cell Toxicity qHTS against the NCATS CANVASS Library (AID 1347346). Further: nearly all actives have a fitted effect of over 55% in size. Further: potency means the concentration at half of the fitted maximal effect. In short, it runs like this:
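Using 1000 HPAF-II cells per well, we titrated compounds over 11 concentrations for 72 h at 37 degrees C/5% CO2, with bortezomib as control. Cell survival was quantified by CellTiter-Glo luminescence.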
In general terms: Quantitative high-throughput screening tests each substance at several concentrations.

The nature of test [3]: UWB1.289 Cancer Cell Toxicity qHTS against the NCATS CANVASS Library (AID 1347347). Further: nearly all actives have a fitted effect of over 60% in size. Further: potency means the concentration at half of the fitted maximal effect. In short, it runs like this:
as §1

The nature of test [4]: OV-SAHO Cancer Cell Toxicity qHTS against the NCATS CANVASS Library (AID 1347348). Further: nearly all actives have a fitted effect of over 55% in size. Further: potency means the concentration at half of the fitted maximal effect. Summed up: as §1
Test [5] is described as follows: SW1088 Cancer Cell Toxicity qHTS against the NCATS CANVASS Library (AID 1347350). Further: nearly all actives have a fitted effect of over 75% in size. Further: potency means the concentration at half of the fitted maximal effect. Summed up:
as §1

A short description of test [6]: U-118MG Cancer Cell Toxicity qHTS against the NCATS CANVASS Library (AID 1347351). Further: potency means the concentration at half of the fitted maximal effect. In short, it runs like this: as §1
The nature of test [7]: COV-362 Cancer Cell Toxicity qHTS against the NCATS CANVASS Library (AID 1347352). Further: series mostly up to about 38 µM. Summed up:
(§2)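 Using an ATP-based luminescent reagent after three days of treatment, toxicity is scored across an eleven-concentration range in wells holding 1000 cells each.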

Test [8] is described as follows: HPAF-II 12hr Apoptosis Induction qHTS against the NCATS CANVASS Library (AID 1347358). In short, it runs like this: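 Twelve-hour compound exposure of HPAF-II cells in DMEM with 10% FBS, then luminescent Caspase-Glo 3/7 detection after 15 min at room temperature; doxorubicin control.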
Test [9] in a line: KB-8-5-11 Cancer Cell Toxicity qHTS against the NCATS CANVASS Library (AID 1347364). Further: nearly all actives have a fitted effect of over 75% in size. Further: potency means the concentration at half of the fitted maximal effect. Summed up: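 Luminescent ATP signal (CellTiter-Glo, 10 min at room temperature) measured cell survival of KB-8-5-11 after 72 hr compound treatment. For confirmation, the cells were also grown with 1uM tariquidar.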
The nature of test [10]: qHTS for Hypoxia signaling pathway (HIF-1) agonists against the NCATS CANVASS Library (AID 1347375). Summed up: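 An HRE-beta-lactamase ME-180 line is exposed for 17 h to an 11-point compound series, then read by CCF4-AM FRET. Cytotoxicity is measured in parallel in the same wells with CellTiter-Glo, and autofluorescence is checked separately.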
The nature of test [11]: qHTS for Antimalaria activity screened against the NCATS CANVASS Library (AID 1347380).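 Further: Plasmodium falciparum strain Dd2 asexual parasites grown in red blood cells; series mostly up to about 29 µM; nearly all actives have a fitted effect of over 40% in size.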 Summed up: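 Measures proliferation or cytotoxicity against Dd2 blood stages in 72 h cultures, 11-point qHTS dosing, with SYBR Green fluorescence as read-out; dihydroartemisinin titration served as control.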
Test [12] can be described thus: qHTS assay for small molecule disruptors of mitochondrial membrane potential screened against the NCATS CANVASS Library (AID 1347389). Further: nearly all actives have a fitted effect of over 60% in size. Further: potency means the concentration at half of the fitted maximal effect. Summed up:
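Cells (HepG2) seeded the day before received compound or DMSO for 1 hr, then Mito-MPS dye for 30 min at 37C; emission at 590 nm over 535 nm gave the polarization signal.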

Test [13] is described as follows: qHTS for activators of dead-cell proteases activity screened against the NCATS CANVASS Library (AID 1347392).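 Further: luminescence from protease leaking out of membrane-damaged cells cleaving impermeant substrate; rising signal means more cytotoxicity.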 In short, it runs like this:
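HepG2, 2000 cells/well, 18 h attach; cpd 11-pt, 5 h 37C 5% CO2; CytoTox-Glo (AAF-aminoluciferin) 15 min RT; luminescence read.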

A short description of test [14]: qHTS for inhibitors of ER calcium dysfunction: SERCaMP assay screened against the NCATS CANVASS Library (AID 1347393). Further: nearly all actives have a fitted effect of over 40% in size. Further: potency means the concentration at half of the fitted maximal effect. Summed up:
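SH-SY5Y GLuc-SERCaMP, 1000 cells/well, 4 h attach; cpd 16 h, 37C/5% CO2; thapsigargin (added as 6x 600 nM) 4 h; coelenterazine; luminescence. Reduced reporter release = ER Ca stabilization.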

The nature of test [15]: qHTS for inhibitors of Wild type Zika virus screened against the NCATS CANVASS Library (AID 1347396).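 Further: ATP luminescence of surviving cells so rescue from viral cell killing; series mostly up to about 46 µM.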 In short, it runs like this:
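Protection against wild-type Zika cytopathic effect is measured in African green monkey Vero 766 cells exposed to an 11-point compound series. Surviving cells are quantified by CellTiter Glo luminescence after 72 h.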

Test [16] is described as follows: UWB1.289-WTBRCA1 Cancer Cell Toxicity qHTS against the NCATS CANVASS Library (AID 1347354). Further: potency means the concentration at half of the fitted maximal effect. Summed up: as §2
Test [17] in a line: HEK293 12hr Apoptosis Induction qHTS against the NCATS CANVASS Library (AID 1347361). Summed up: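 500 HEK293 cells/well; cpds pin-transferred, 11-pt conc series; 12 h, 37 degrees C/5% CO2; Caspase-Glo 3/7 added, 15 min RT dark; luminescence.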
Test [18] in a line: qHTS for activators of Nrf2/ARE signaling pathway screened against the NCATS CANVASS Library (AID 1347391). Further: nearly all actives have a fitted effect of over 60% in size. Summed up:
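Activation of Nrf2/ARE was scored in ARE-bla HepG2 cells after 16 h compound exposure using CCF4 beta-lactamase fluorescence ratio readings.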

Test [19] is described as follows: Redox Reaction Profiling qHTS: Assay Interference Panel against the NCATS CANVASS Library (AID 1347401). Summed up: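 Fluorescence read-out (525 nm excitation, 598 nm emission) at time zero and after 15 min in the dark tracked resorufin formation. Mix: 5 uM resazurin, 200 uM DTT, HEPES pH 7.3 buffer with NaCl.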
Test [20] can be described thus: Secretion counterscreen for inhibitors of the SERCaMP assay screened against the NCATS CANVASS Library (AID 1347390).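 Further: light from luciferase secreted into medium read as a measure of general secretion; series mostly up to about 77 µM.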 Summed up:
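Luminescence from constitutively secreted GLuc in SH-SY5Y-GLuc STOP cells, read after coelenterazine addition, served as read-out. Compounds tested 0.001 - 77 uM for 20 h at 37C; Brefeldin A as positive control.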

On to `O=C1CC(c2ccc(O)cc2)Oc2ccccc21` (configuration not stated), for which the Potency entry in test [1], in test [2], in test [5], in [6], in test [7] and in test [8] was “inactive” each time. For the same compound, the Potency result in [9], in test [11] and in [13] was “inactive” each time. The Potency in test [3] is 3.75 µM (active); in test [4], 13.3 µM (active); in test [12], 14.8 µM (active); in test [14] it was 34.3 µM (active). Moreover, the call in [10] and in [15] was inactive.
With `CC1(C)CC[C@]2(CO)CC[C@]3(C)C(=CCC4[C@@]5(C)CC[C@H](O)C(C)(C)C5CC[C@]43C)C2C1` (some centres not stated), the Potency entry in test [1], in test [2], in test [3], in [4], in [5] and in [6] was “inactive” each time. Moreover, the Potency entry in test [7], in test [16], in test [8], in [9], in test [12] and in [18] was “inactive” in each case. In addition, the Potency result in [13] and in test [14] was “inactive” throughout. The result in [17], in test [10] and in [15] was inactive.
Regarding `COc1ccc([C@@H]2c3cc4c(cc3C(=O)C(C)C2C)OCO4)cc1OC` (some centres not stated), the Potency result in test [1], in test [2], in [3], in [4], in test [5] and in test [6] was “inactive” throughout. In addition, the Potency entry in test [7], in test [16], in test [12], in [13] and in test [19] was “inactive” in each case. For the same compound, in test [14], the Potency was 7.67 µM (active). Also, the call in [15] was inactive.
Turning to `C=C[C@]1(C)CC[C@@H]([C@H](C)C(=O)CC=C(C)C)O1`, the Potency result in [1], in test [2], in [3], in test [4], in test [5] and in [6] was “inactive” in each case. Besides, the Potency result in test [7], in test [16], in [8], in test [9], in test [11] and in test [12] was “inactive” in each case. Moreover, the Potency result in test [20] and in test [18] was “inactive” in each case. Besides, the compound was classed as inactive in [10] and in test [15].
`CN1C(=O)C(=O)N2C(=C[C@]3(c4c[nH]c5ccccc45)c4ccccc4N[C@H]23)C1=O`: the Potency entry in [1], in test [2], in test [3], in test [4], in test [5] and in [6] was “inactive” each time. The Potency entry in test [7], in test [16], in [8], in test [9], in test [12] and in test [20] was “inactive” in each case. Further, the Potency result in [18] and in test [14] was “inactive” in each case. Further, the result in test [17], in test [10] and in test [15] was inactive.
As to `CC(C)=CCCC(C)(O)[C@H]1CC=C(C)C(O)C1` (some centres not stated), the Potency result in test [1], in test [2], in test [3], in [4], in test [5] and in test [6] was “inactive” throughout. The Potency entry in test [7], in test [16], in test [8], in [9], in test [12] and in [20] was “inactive” each time. The Potency result in [18], in [13], in test [14] and in [19] was “inactive” each time. Also, the compound was classed as inactive in test [17] and in test [15].
On to `COC(=O)[C@@]12Oc3cccc(O)c3C(O)=C1C(=O)C[C@H](C)[C@H]2O`, for which the Potency entry in test [1], in test [2], in test [3], in [4], in test [5] and in [6] was “inactive” each time. The Potency result in test [7], in test [16], in test [8], in [9], in test [11] and in test [12] was “inactive” in each case. For the same compound, the Potency entry in test [13] and in test [19] was “inactive” each time. Also, the compound was classed as inactive in [17], in test [10] and in test [15].
In the case of `COC1C(C)OC(OCC23C[C@@H]4[C@H](C)CC[C@H]4C4(C=O)CC2C=C(C(C)C)C34C(=O)O)[C@@H](O)[C@H]1O` (some centres not stated), the Potency result in [1], in [2], in test [3], in test [4], in test [5] and in test [6] was “inactive” each time. For the same compound, the Potency result in [7], in [16], in test [9], in test [11], in [12] and in test [20] was “inactive” each time. The Potency entry in test [18], in [13], in test [14] and in test [19] was “inactive” throughout. Besides, the call in test [15] was inactive.
`C=C(Cl)[C@](Cl)(CBr)CC[C@@H](Br)C(C)(C)Cl`: the Potency is 10.6 µM (active) in test [1]; 6.68 µM (active) in test [2]; 14.9 µM (active) in [3]; 2.98 µM (active) in test [5]; 8.41 µM (active) in test [6]; 18.8 µM (active) in test [16]. The Potency in [9] was 9.35 µM (active). Besides, the Potency result in test [4], in test [7], in test [8], in test [12], in [20] and in [19] was “inactive” each time. In addition, the call in [17] and in test [15] was inactive.
With `C[C@@]1(CCC(=O)Nc2c(O)ccc(C(=O)O)c2O)C(=O)C=C[C@]23C[C@H]4C[C@H](O[C@@]4(C)C2)C31` (some centres not stated), the Potency entry in test [1], in test [2], in test [3], in test [4], in test [5] and in [6] was “inactive” each time. Besides, the Potency result in [7], in test [16], in [9], in test [12], in test [20] and in test [18] was “inactive” each time. In addition, the Potency entry in test [13], in test [14] and in [19] was “inactive” each time. The call in test [10] and in [15] was inactive.
